Inconclusive results are not listed. Active and inactive are the calls of the source. Calls come from the whole dose curve; as a rule, active = well fitted curve in the direction sought with a large enough effect; inconclusive = small, poorly fitted or top-dose-only effect, or another doubt; inactive = no such curve, though single readings can be large; an effect the other way counts as inactive or inconclusive.
Experiments:
[1] = qHTS assay for measurement of the activity of small molecule inhibitors on Zika virus induced Caspase-3 activity in human iPSC derived neural progenitor cells (hNPCs) (AID 1224857); note: % of control where 0% means no effect; nearly all actives have a fitted effect of over 65% in size
How it was run: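 Zika virus (2 FFU/cell) infection of human iPSC-derived NPCs, 6 h, following 1 h compound preincubation. Read-out: Caspase-Glo 3/7 luminescence.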

[2] = qHTS assay for measurement of the activity of small molecule inhibitors on Zika virus induced Caspase-3 activity in human astrocytoma cells (AID 1224859);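 note: plate controls were ZIKV-infected untreated cells for no effect and uninfected cells for full effect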
How it was run: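 Caspase activation in ZIKV-infected SNB-19 cells (2 FFU/cell, 6 h) measured by Caspase-Glo 3/7 luminescence after 30 min RT; compound pre-incubated 1 h; normalised to uninfected and infected controls.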

[3] = qHTS assay to identify small molecule inhibitors of chordoma cells - UCH-1 (AID 1259355); note: % is set by controls: 0 for no effect and ±100 for the full control effect; nearly all actives have a fitted effect of over 55% in size
How it was run: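 Screening used approved and investigational drugs in 15-point titration against 800 seeded cells per well. A fixed combination of auranofin with camptothecin, doxorubicin, rubitecan and topotecan followed compound addition, and growth was scored by CellTiter-Glo after 48hr.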

[4] = qHTS assay to identify small molecule inhibitors of chordoma cells - UCH-2 (AID 1259356); note: series mostly up to about 46 µM; % is set by controls: 0 for no effect and ±100 for the full control effect

Measured: activity, negative = inhibition

CC1(c2ccccc2)OC(C(=O)O)=CC1=O (stereo unspecified)
inactive: [1] | [2] | [3] | [4]

CC1CC(OC(=O)c2ccccc2O)CC(C)(C)C1 (stereo unspecified)
inactive: [1] | [2] | [3] | [4]

C/C=C/C(=O)N(CC)c1ccccc1C
inactive: [1] | [2] | [3] | [4]

Cc1ccccc1N=Nc1ccc(N=Nc2c(O)ccc3ccccc23)c(C)c1
inactive: [1] | [2] | [3] | [4]

O=C(O)c1ccccc1OP(=O)(O)O
inactive: [1] | [2] | [3] -7.01% [at 1.88 µM] | [4]

COc1ccccc1OC(=O)Oc1ccccc1OC
inactive: [1] | [2] | [3] | [4]

O=C(O)CCC(=O)O
inactive: [1] | [2] | [3] | [4]

NC(=O)CCCCC1CCSS1 (stereo unspecified)
inactive: [1] | [2] | [3] | [4]

CC(=O)OCC(=O)[C@@]1(O)CC[C@H]2[C@@H]3CCC4=CC(=O)C=C[C@]4(C)[C@@]3(F)[C@@H](O)C[C@@]21C
inactive: [1] | [2] | [3] | [4]

NC(=O)NC1NC(=O)NC1=O (stereo unspecified)
inactive: [1] | [2] | [3] | [4]

CCCCCCCCCCCCCCCCN
inactive: [1] | [2] | [3] | [4]

C=CCSCC1Nc2cc(Cl)c(S(N)(=O)=O)cc2S(=O)(=O)N1 (stereo unspecified)
inactive: [1] | [2] | [3] | [4]

COc1ccc2cc(CCC(C)=O)ccc2c1
inactive: [1] | [2] | [3] | [4]

c1ccc2[nH]ccc2c1
inactive: [1] | [2] | [3] | [4]

O=C(c1ccccc1)C(O)c1ccccc1 (stereo unspecified)
inactive: [1] | [2] | [3] | [4]

O=C(NCCCN1CCOCC1)c1ccc(Cl)cc1
inactive: [1] | [2] | [3] | [4]

O=C(Cn1ccnc1[N+](=O)[O-])NCCO
inactive: [1] | [2] | [3] | [4]

CC(=O)Nc1ccc(C(=O)O)cc1
inactive: [1] | [2] | [3] | [4]

Cc1c(C(=O)NCCO)[n+](=O)c2ccccc2n1[O-]
inactive: [1] | [2] | [3] | [4]

Source: PubChem BioAssay (NCATS)
